Experimental data as given in PubChem BioAssay (NCATS).
A number with no mark means an inactive call. The rule behind the calls is not given here.

These compounds were tested on HIV-1 nucleocapsid protein NCp7 (binding to TG oligonucleotide) (assay: HIV Nucleocapsid (AID 346;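 note: potency is for inhibitors that block NC binding and lower polarization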)). Conditions: HIV-1 NC / fluorescein-TGTGTGTG probe, fluorescence polarization.
In short: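 Fluorescence polarization binding of 100 nM HIV-1 NC to 10 nM fluorescein-labelled TG4xF oligonucleotide. Buffer was Hepes pH 7.5 with 250mM NaCl, 1uM ZnCl2, TCEP and 2-mercaptoethanol. Compounds were incubated 1 hr at room temperature before the read.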
Potency is the fitted concentration of half-maximal effect.

SMILES	Potency
c1csc(CNc2ncnc3ccc(-c4ccc5c(c4)OCO5)cc23)c1	> 20 µM
O=C(c1ccncc1)N1CCC2(CC1)CCN(c1ncccn1)CC2	> 20 µM
COc1ccc(Oc2ncc3nc(-c4cc(F)cc(F)c4)c(=O)n(CCC#N)c3n2)cc1	> 20 µM
Cc1ccccc1-c1nccc(NCc2cccs2)n1	> 20 µM
Cn1c(=O)c(-c2cccs2)nc2cnc(Oc3ccccc3)nc21	> 20 µM
COc1cccc(-c2nc(Nc3ccncc3)c3ccccc3n2)c1	> 20 µM
COc1ccc(-c2nc3cnc(N(C)C)nc3n(-c3ccccc3)c2=O)cc1	> 20 µM
COc1ccc(C(=O)N2CCC3(CCCN(c4ncccn4)C3)CC2)cc1	> 20 µM
c1cc(NC2CC2)nc(-c2ccoc2)n1	> 20 µM
CNc1cc(-c2c(C)noc2C)ncn1	> 20 µM
CN(C)C(=O)c1ccc(-c2nccc(NCc3cccs3)n2)cc1	> 20 µM
CCNc1ncc2nc(-c3ccc(OC)cc3)c(=O)n(-c3ccc(OC)cc3)c2n1	> 4 µM
COc1ccc(CNc2nc(-c3cccc(NS(C)(=O)=O)c3)nc3ccccc23)c(OC)c1	> 20 µM
COc1ccccc1-c1nc(N2CCN(C)CC2)c2ccccc2n1	> 20 µM
O=C(Nc1ccccc1)N1CCCC2(CCN(C(=O)c3cc(C(F)(F)F)cc(C(F)(F)F)c3)CC2)C1	> 20 µM
